Reference: the antibiotic and cytotoxicity screens of Wong et al. (2023)
Hit rate of the full screen: of about 39,000 compounds, about 3,300 (8.5%) were called active. Only a selection was taken, and actives are over-represented in it overall.

Each molecule was assayed on HepG2 (assay: cytotoxicity call (relative viability < 0.9)). Conditions: 10 µM.
With `C[C@@H]1CN([C@@H](C)CO)S(=O)(=O)c2ccc(C#C[C@@H](C)O)cc2O[C@@H]1CN(C)C(=O)c1ccccc1` the cytotoxicity call was “inactive”. For `C[C@H](CO)N1C[C@H](C)[C@H](CN(C)C(=O)CN(C)C)Oc2cc(-c3ccc(C#N)cc3)ccc2S1(=O)=O`, the cytotoxicity call was “inactive”. For `N=C(N)Nc1nc2ccccc2[nH]1`, the cytotoxicity call was “inactive”. In the case of `C[C@H](CO)N1C[C@H](C)[C@@H](CN(C)Cc2ccc3c(c2)OCO3)OCCCC[C@H](C)Oc2ccc(NC(=O)Nc3ccccc3)cc2C1=O`, the cytotoxicity call is reported as “inactive”. In the case of `CC(C)CC#Cc1ccc2c(c1)O[C@@H](CN(C)C(=O)c1ccncc1)[C@H](C)CN([C@H](C)CO)S2(=O)=O`, the cytotoxicity call is reported as “inactive”. With `COc1cc2c(cc1OC)C1C(=O)c3c(O)cc4c(c3OC1CO2)C=CC(C)(C)O4` (stereo not drawn) [alpha-TOXICAROL (dl) ] the cytotoxicity call was “active”. With `C[C@@H]1CN([C@H](C)CO)C(=O)c2cc(NS(=O)(=O)c3ccc(F)cc3)ccc2O[C@@H]1CN(C)S(=O)(=O)c1ccccc1` the cytotoxicity call was “inactive”. In the case of `C[C@@H]1CCCCO[C@H](CN(C)Cc2ccc(Cl)c(Cl)c2)[C@H](C)CN([C@@H](C)CO)C(=O)c2cc(NC(=O)CCC(F)(F)F)ccc2O1`, the cytotoxicity call is reported as “active”. For `Cc1noc(C)c1S(=O)(=O)Nc1ccc2c(c1)C(=O)N([C@H](C)CO)C[C@@H](C)[C@H](CN(C)CC1CC1)O2`, the cytotoxicity call was “inactive”. `C[C@@H]1CN([C@@H](C)CO)C(=O)c2cccc(NC(=O)Nc3ccccc3)c2O[C@H]1CN(C)S(C)(=O)=O` was tested, and the cytotoxicity call was “inactive”. `C[C@@H]1CN([C@@H](C)CO)C(=O)c2cccc(NC(=O)c3nc4ccccc4s3)c2O[C@H]1CN(C)CC1CCCCC1` was tested, and the cytotoxicity call was “inactive”. `C[C@H]1CCCCO[C@@H](CN(C)C(=O)Nc2ccc(F)cc2)[C@@H](C)CN([C@@H](C)CO)C(=O)c2cc(NS(=O)(=O)c3ccc(Cl)cc3)ccc2O1` was tested, and the cytotoxicity call was “inactive”. For `COc1ccc(NC(=O)Nc2ccc3c(c2)C(=O)N([C@H](C)CO)C[C@H](C)[C@H](CN(C)C(=O)Nc2ccc4c(c2)OCO4)OCCCC[C@@H](C)O3)cc1`, the cytotoxicity call was “inactive”. With `COc1ccc(NC(=O)Nc2ccc3c(c2)C(=O)N([C@H](C)CO)C[C@H](C)[C@@H](CN(C)C(=O)Nc2ccc(C(F)(F)F)cc2)OCCCC[C@H](C)O3)cc1` the cytotoxicity call was “inactive”. With `COc1ccc(CN(C)C[C@H]2OCCCC[C@@H](C)Oc3ccc(NC(=O)NC4CCCCC4)cc3C(=O)N([C@H](C)CO)C[C@@H]2C)cc1` the cytotoxicity call was “inactive”. In the case of `C=CC[C@@H](CC(=O)N(CCO)Cc1ccccc1)C(=O)N[C@@H](COC(=O)[C@H](CC=C)CC(=O)OC(C)(C)C)Cc1c[nH]c2ccccc12`, the cytotoxicity call is reported as “inactive”. `C[C@@H]1CN([C@H](C)CO)C(=O)Cc2cc(NC(=O)Cc3cn(C)c4ccccc34)ccc2O[C@@H]1CN(C)CC1CCCCC1` was tested, and the cytotoxicity call was “inactive”. In the case of `CN1CCN(C(=O)C[C@H]2CC[C@H]3[C@@H](COC[C@@H](O)CN3C(=O)C3CC3)O2)CC1`, the cytotoxicity call is reported as “inactive”. With `C[C@H](CO)N1C[C@H](C)[C@H](CN(C)C(=O)Nc2ccc(C(F)(F)F)cc2)OCCCC[C@H](C)Oc2ccc(NS(=O)(=O)c3ccc(Cl)cc3)cc2C1=O` the cytotoxicity call was “active”. In the case of `C[C@@H]1CN([C@@H](C)CO)C(=O)c2cc(NC(=O)CCCN(C)C)ccc2O[C@@H]1CN(C)S(=O)(=O)c1ccc(F)cc1`, the cytotoxicity call is reported as “inactive”. `CCCCCCCCCCCCCCCCOc1nc2ccc(C)cc2c(=O)o1` was tested, and the cytotoxicity call was “inactive”. In the case of `CCS(=O)(=O)Nc1ccc2c(c1)C(=O)N(C)[C@@H]1CC[C@H](CC(=O)NCc3ccccc3F)O[C@@H]1CO2`, the cytotoxicity call is reported as “inactive”. For `C[C@@H]1CN([C@H](C)CO)C(=O)Cc2cc(NC(=O)Nc3ccc(F)cc3)ccc2O[C@H]1CN(C)Cc1ccc(Oc2ccccc2)cc1`, the cytotoxicity call was “active”. For `O=C(O)CN(CCc1ccccc1)CC(=O)O`, the cytotoxicity call was “inactive”. With `C=CCOC(=O)[C@H]1[C@@H]2C(=O)O[C@@H](c3ccccc3)[C@@H](c3ccccc3)N2[C@@H](c2ccc(OCCOC(=O)[C@H]3C[C@H]4C(=O)NCC(=O)N4[C@H]3c3cccc(OCCO)c3)cc2)[C@]12C(=O)Nc1ccc(I)cc12` the cytotoxicity call was “inactive”. For `C[C@@H]1CCCCO[C@H](CN(C)C(=O)Nc2cccc3ccccc23)[C@H](C)CN([C@@H](C)CO)C(=O)c2cc(NC(=O)Cc3ccccc3)ccc2O1`, the cytotoxicity call was “inactive”. `COc1ccc(NC(=O)Nc2ccc3c(c2)CC(=O)N([C@@H](C)CO)C[C@@H](C)[C@H](CN(C)Cc2ccc(Oc4ccccc4)cc2)O3)cc1` was tested, and the cytotoxicity call was “active”. With `C[C@@H]1CCCCO[C@@H](CN(C)C(=O)Nc2cccc3ccccc23)[C@H](C)CN([C@H](C)CO)C(=O)c2cc(NS(C)(=O)=O)ccc2O1` the cytotoxicity call was “inactive”. `C[C@H](CO)N1C[C@H](C)[C@@H](CN(C)S(=O)(=O)c2cn(C)cn2)Oc2ccc(NS(=O)(=O)c3cn(C)cn3)cc2C1=O` was tested, and the cytotoxicity call was “inactive”. For `NC1CCN(C(=O)c2c[nH]c3ccccc23)CC1`, the cytotoxicity call was “inactive”. For `C[C@H](CO)N1C[C@H](C)[C@@H](CN(C)CC2CCCCC2)OCCCC[C@H](C)Oc2ccc(NC(=O)Nc3ccc(F)cc3)cc2C1=O`, the cytotoxicity call was “active”. In the case of `C[C@H]1CN([C@@H](C)CO)C(=O)c2cc(NS(=O)(=O)c3ccccc3)ccc2O[C@@H]1CN(C)Cc1ccc(Oc2ccccc2)cc1`, the cytotoxicity call is reported as “inactive”. For `CCS(=O)(=O)Nc1ccc2c(c1)C(=O)N(C)C[C@H](OC)[C@@H](C)CN(Cc1ccccn1)[C@H](C)CO2`, the cytotoxicity call was “inactive”. For `Cc1noc(C)c1NC(=O)N(C)C[C@H]1OCCCC[C@H](C)Oc2ccc(NC(=O)c3ccccc3)cc2C(=O)N([C@@H](C)CO)C[C@@H]1C`, the cytotoxicity call was “inactive”. For `CCOC(=O)c1nonc1N`, the cytotoxicity call was “inactive”. In the case of `C[C@H](CO)N1C[C@H](C)[C@@H](CN(C)Cc2ccc(-c3ccccc3)cc2)Oc2ccc(NC(=O)Cc3cn(C)c4ccccc34)cc2CC1=O`, the cytotoxicity call is reported as “inactive”. For `C=CN1CCCC1=O`, the cytotoxicity call was “inactive”. With `C[C@@H]1CN([C@H](C)CO)C(=O)c2cc(NC(=O)C3CC3)ccc2O[C@H]1CN(C)Cc1ccc(-c2ccccc2)cc1` the cytotoxicity call was “inactive”. For `CCCN(C)C[C@H]1OCCCC[C@@H](C)Oc2ccc(NC(=O)Cc3ccccc3)cc2C(=O)N([C@H](C)CO)C[C@H]1C`, the cytotoxicity call was “inactive”. For `Cc1ccc(S(=O)(=O)Nc2ccc3c(c2)C(=O)N([C@@H](C)CO)C[C@H](C)[C@H](CN(C)C(=O)Nc2ccc(F)cc2)OCCCC[C@@H](C)O3)cc1`, the cytotoxicity call was “inactive”. For `Cc1noc(C)c1NC(=O)Nc1ccc2c(c1)C(=O)N([C@@H](C)CO)C[C@@H](C)[C@H](CN(C)C(=O)Nc1cccc3ccccc13)O2`, the cytotoxicity call was “inactive”. For `C[C@@H]1CCCCO[C@H](CN(C)Cc2ccccc2)[C@H](C)CN([C@H](C)CO)C(=O)c2cc(NS(=O)(=O)c3ccc(F)cc3)ccc2O1`, the cytotoxicity call was “inactive”. `COCC(=O)N1C[C@H](C)[C@@H](OC)CN(C)C(=O)c2ccc(NC(=O)Nc3ccccc3)cc2OC[C@H]1C` was tested, and the cytotoxicity call was “inactive”. In the case of `O=C(C[C@@H]1CC[C@@H]2[C@H](COC[C@@H](O)CN2C(=O)c2ccccc2)O1)NCCCN1CCOCC1`, the cytotoxicity call is reported as “inactive”. In the case of `COc1ccc(-c2cc(=O)c3ccccc3o2)cc1`, the cytotoxicity call is reported as “inactive”. `C[C@H](CO)N1C[C@H](C)[C@@H](CN(C)CC2CCCCC2)OCCCC[C@H](C)Oc2ccc(NS(=O)(=O)c3ccc(Cl)cc3)cc2C1=O` was tested, and the cytotoxicity call was “inactive”. With `CC(C)NC(=O)N(C)C[C@H]1Oc2cc(C#Cc3ccccn3)ccc2S(=O)(=O)N([C@H](C)CO)C[C@@H]1C` the cytotoxicity call was “inactive”. With `COc1cc2c(cc1OC)C1Cc3ccc(OC)c(OC)c3CN1CC2` (stereo not drawn) the cytotoxicity call was “inactive”. In the case of `C[C@@H]1CN([C@H](C)CO)C(=O)c2cc(NC(=O)Cc3ccccc3)ccc2O[C@H]1CN(C)Cc1ccc(C(F)(F)F)cc1`, the cytotoxicity call is reported as “inactive”. For `CCN(CC)c1ccc(N2CC=C[C@@]34O[C@@H]5/C=C\CCCOC(=O)[C@@H]5[C@H]3C(=O)N([C@@H](C)CO)[C@@H]4C2=O)cc1`, the cytotoxicity call was “inactive”. For `C[C@@H]1CN([C@H](C)CO)C(=O)c2cccc(NC(=O)Nc3ccc4c(c3)OCO4)c2O[C@H]1CN(C)Cc1ccc(Oc2ccccc2)cc1`, the cytotoxicity call was “active”. For `N[C@H]1CCCC[C@@H]1N1C(=O)CSC1=O`, the cytotoxicity call was “inactive”. `COc1ccc(O)cc1` was tested, and the cytotoxicity call was “inactive”. `C[C@@H]1CN([C@@H](C)CO)C(=O)c2cc(NC(=O)Cc3cn(C)c4ccccc34)ccc2O[C@@H]1CN(C)CC1CCCCC1` was tested, and the cytotoxicity call was “inactive”. For `C[C@@H]1CCCCO[C@H](CN(C)Cc2ccc(Cl)c(Cl)c2)[C@H](C)CN([C@@H](C)CO)C(=O)c2cc(NC(=O)Cc3ccccc3)ccc2O1`, the cytotoxicity call was “inactive”. With `C[C@H](CO)N1C[C@H](C)[C@H](CN(C)C(=O)Nc2ccc3c(c2)OCO3)Oc2cc(C#Cc3ccncc3)ccc2S1(=O)=O` the cytotoxicity call was “inactive”. `C[C@H](CO)N1C[C@H](C)[C@@H](CN(C)Cc2ccncc2)Oc2c(NC(=O)c3cnccn3)cccc2C1=O` was tested, and the cytotoxicity call was “inactive”. `CC(C)NC(=O)N(C)C[C@@H]1Oc2cc(C#Cc3ccc(F)cc3)ccc2S(=O)(=O)N([C@@H](C)CO)C[C@@H]1C` was tested, and the cytotoxicity call was “inactive”. With `CC1(C)NC(=O)N(c2ccc([N+](=O)[O-])c(C(F)(F)F)c2)C1=O` the cytotoxicity call was “inactive”. `COc1ccc(S(=O)(=O)Nc2ccc3c(c2)C(=O)N([C@@H](C)CO)C[C@@H](C)[C@@H](CN(C)C(=O)Nc2ccc4c(c2)OCO4)OCCCC[C@@H](C)O3)cc1` was tested, and the cytotoxicity call was “active”. `C[C@@H]1CN([C@@H](C)CO)C(=O)c2cccc(NS(=O)(=O)c3cn(C)cn3)c2O[C@H]1CN(C)Cc1ccncc1` was tested, and the cytotoxicity call was “inactive”. With `O=C1CN(/N=C/c2ccc([N+](=O)[O-])o2)C(=O)N1` the cytotoxicity call was “active”. With `C[C@H]1CN([C@@H](C)CO)C(=O)Cc2cc(NC(=O)Cc3cn(C)c4ccccc34)ccc2O[C@@H]1CN(C)Cc1ccc(-c2ccccc2)cc1` the cytotoxicity call was “inactive”. For `C[C@@H]1CCCCO[C@H](CN(C)Cc2ccccc2)[C@@H](C)CN([C@@H](C)CO)C(=O)c2cc(NS(=O)(=O)c3cccs3)ccc2O1`, the cytotoxicity call was “inactive”. For `COc1ccc(CN2CCN(C(c3ccc(F)cc3)c3ccc(F)cc3)CC2)c(OC)c1OC.Cl`, the cytotoxicity call was “active”. With `C[C@@H]1CCCCO[C@@H](CN(C)Cc2ccc(Cl)c(Cl)c2)[C@@H](C)CN([C@@H](C)CO)C(=O)c2cc(NC(=O)Nc3ccc(F)cc3)ccc2O1` the cytotoxicity call was “active”. For `COc1ccc(S(=O)(=O)Nc2ccc3c(c2)C(=O)N([C@@H](C)CO)C[C@@H](C)[C@H](CN(C)Cc2ccc(Oc4ccccc4)cc2)O3)cc1`, the cytotoxicity call was “active”. With `O=C(C[C@H]1CC[C@H](NC(=O)Cc2ccccn2)[C@H](CO)O1)NCCc1ccncc1` the cytotoxicity call was “inactive”.
